# From PubChem BioAssay (NCATS)
# Where “and” joins values, the source holds several entries; their conditions need not be identical. Equal values may be shown once. Records with an inconclusive call do not appear. Calls of active or inactive are those of the source. Unless noted, the rule behind the calls is not given here.
# Legend:
# [1] = qHTS profiling of the MIPE4 collection as inhibitors of Plasmodium falciparum (3D7) proliferation (AID 743344);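 note: scaled between DMSO vehicle wells and 0.29 µM artemisinin as full inhibition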; settings: P. falciparum 3D7 in erythrocytes, SYBR Green DNA fluorescence, 72 h; at 28.5 µM unless noted
# How it was run: (§1)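 Parasite DNA was quantified by SYBR Green I fluorescence (ex 485, em 535 nm) after overnight lysis in saponin/Triton buffer at room temperature. Cultures at 0.3% parasitemia and 2.5% hematocrit were first exposed to compound for 72 h at 37 C; signals were normalised to artemisinin (0.29 uM) and vehicle wells.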
# [2] = qHTS profiling of the MIPE4 collection as inhibitors of Plasmodium falciparum (DD2) proliferation (AID 743345); settings: P. falciparum Dd2 in erythrocytes, SYBR Green DNA, 72 h
# How it was run: as §1
# [3] = qHTS profiling of the MIPE4 collection as inhibitors of Plasmodium falciparum (HB3) proliferation (AID 743347);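 note: plate controls were DMSO vehicle wells for no effect and artemisinin wells for full effect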; settings: P. falciparum HB3 in erythrocytes, SYBR Green DNA, 72 h
# How it was run: as §1
# [4] = High-throughput drug toxicity screening in the BPDCN cell line Gen2.2 (AID 1224824); settings: Gen2.2 BPDCN cells; at 45.8 µM (top of the series) unless noted;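 note: cells exposed to compounds for 48 h before reading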
# How it was run: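 Seed 500 exponentially growing Gen2.2 cells/well; add compounds by pin tool; incubate 48 h, 37 °C, 5% CO2; add CellTiter-Glo, 15 min RT; read luminescence. % activity vs DMSO (100%) and bortezomib (0%).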
# [5] = qHTS profiling for inhibitors of Plasmodium falciparum (3D7) proliferation (AID 743322);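 note: infected erythrocytes exposed to compound for 72 h before lysis; 100% = DMSO vehicle wells and 0% = 0.29 µM artemisinin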; settings: P. falciparum 3D7 proliferation; at 28.7 µM (top of the series) unless noted
# How it was run: as §1
# [6] = qHTS profiling for inhibitors of Plasmodium falciparum (HB3) proliferation (AID 743324; active = well fitted curve in the direction sought with a large enough effect; an effect the other way counts as inactive or inconclusive;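 note: 100% = DMSO vehicle wells and 0% = artemisinin-treated control wells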); settings: Plasmodium falciparum HB3 blood-stage proliferation; at 28.7 µM (top of the series) unless noted
# How it was run: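 SYBR Green fluorescence (485 ex/535 em) of lysed cultures, incubated overnight at room temperature in the dark, quantifies parasite DNA. Infected erythrocytes at 0.3% parasitemia and 2.5% hematocrit were exposed 72 h; values normalized to DMSO and 0.29 uM artemisinin controls.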
# [7] = qHTS profiling of the MIPE4 collection as inhibitors of Plasmodium falciparum (DD2) proliferation (Rep 2) (AID 743346); settings: P. falciparum Dd2 in erythrocytes, SYBR Green DNA, 72 h; at 28.5 µM unless noted
# How it was run: as §1
# [8] = qHTS Assay for Identifying Gametocytocidal Compounds (AID 743244; active = well fitted curve in the direction sought with a large enough effect; an effect the other way counts as inactive or inconclusive; note: potency is the fitted concentration of half-maximal effect;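 for max response: % is set by controls: 0 for no effect and ±100 for the full control effect; actives lower the fluorescent signal which means gametocytes are killed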); settings: P. falciparum 3D7 stage III-V gametocytes, alamarBlue, 72 h; max response: stronger effect = lower value
# How it was run: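 Late gametocytes (III–V), P. falciparum 3D7; 72 h drug, then 24 h alamarBlue; resazurin reduction read by fluorescence.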
# [9] = qHTS assay for small molecule agonists of the antioxidant response element (ARE) signaling pathway measured by Nrf2-dependant transcriptional activity (AID 720636; active = well fitted curve in the direction sought with a large enough effect in the repeat runs; an effect the other way counts as inactive or inconclusive;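 note: HepG2 cells with an ARE-driven luciferase reporter; % of control where 0% means no effect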)
# How it was run: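 We exposed ARE-luc HepG2 cells, seeded in assay medium with 1% dialyzed FBS and allowed 6 hr to adhere, to test compounds overnight (16 hr, 37 C) before measuring luciferase with ONE-Glo.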
# [10] = qHTS assay for small molecule antagonists of the retinoid-related orphan receptor gamma (ROR-gamma) signaling pathway - cell viability counter screen (AID 720652; active = well fitted curve in the direction sought with a large enough effect in the repeat runs; an effect the other way counts as inactive or inconclusive;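 note: CHO reporter cells with doxycycline-induced ROR-gamma expression; compound exposure lasted 16 hr before ATP read; % is set by controls: 0 for no effect and ±100 for the full control effect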)
# How it was run: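 ATP-based viability readout in the ROR-gamma reporter CHO cells after 16 hr compound exposure under doxycycline induction.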
# [11] = qHTS assay for small molecule agonists of the antioxidant response element (ARE) signaling pathway measured by Nrf2-dependant transcriptional activity - cell viability counter screen (AID 720653; active = well fitted curve in the direction sought with a large enough effect in the repeat runs; an effect the other way counts as inactive or inconclusive; note: % is set by controls: 0 for no effect and ±100 for the full control effect); settings: ARE-bla HepG2 viability, CellTiter-Glo ATP luminescence, 16 h; max response: stronger effect = lower value
# How it was run: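 Cytotoxicity counter screen: intracellular ATP quantified by CellTiter-Glo luminescence in the same ARE-bla HepG2 plates, after 16 h compound exposure and a 2 h beta-lactamase substrate step.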
# [12] = qHTS assay for cell viability of HEK293 cells (AID 743288; active = well fitted curve in the direction sought with a large enough effect; an effect the other way counts as inactive or inconclusive; note: % is set by controls: 0 for no effect and ±100 for the full control effect; nearly all actives have a fitted effect of over 50% in size); settings: ATP luminescence (CellTiter-Glo), 18 h; max response: stronger effect = lower value
# How it was run: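 Viable-cell counts were inferred from luciferase-based ATP content in HEK293 cells seeded at 2,000/well, pre-incubated ≥5 h, then dosed with DMSO-solubilised compounds for 18 h at 37 C.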
# [13] = qHTS assay for cell viability of the p53RE-bla HCT-116 cell line (AID 743292; active = well fitted curve in the direction sought with a large enough effect; an effect the other way counts as inactive or inconclusive; note: % is set by controls: 0 for no effect and ±100 for the full control effect; nearly all actives have a fitted effect of over 55% in size)
# How it was run: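 In this qHTS counter-screen, metabolically competent p53RE-bla HCT-116 cells were counted via their ATP content. Compounds were applied for 16 h at 37 C and luciferase-coupled luminescence was measured.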
# [14] = qHTS for small molecule inhibitors of Yes1 kinase: Counter Assay (AID 686950; active = well fitted curve in the direction sought with a large enough effect; an effect the other way counts as inactive or inconclusive;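 note: no kinase present so only ADP-Glo detection of a fixed ADP amount is tested; luminescence from ADP-Glo reporting ADP in a fixed ATP and ADP mixture; 0% = DMSO wells with ATP plus ADP and -100% = ATP-only wells without ADP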)
# How it was run: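 ADP-Glo luminescence read after a 60 min room-temperature incubation of compound with an ATP/ADP mix (0.08 mM/0.02 mM) and no kinase, following a 20 min compound preincubation. Signal scaled between ATP+ADP (max) and 0.1 mM ATP-only (min) wells; Tris pH 7.5, Mg2+, DTT.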
# [15] = target: Arylsulfatase A (Homo sapiens) (UniProt P15289); assay: qHTS screen for enhancers of Arylsulfatase A (ASA1): LOPAC Validation Assay (AID 720538; active = well fitted curve in the direction sought with a large enough effect; an effect the other way counts as inactive or inconclusive; note: potency is the fitted concentration of half-maximal effect)
# Arylsulfatase A (Homo sapiens), sequence (P15289 whole entry, looked up): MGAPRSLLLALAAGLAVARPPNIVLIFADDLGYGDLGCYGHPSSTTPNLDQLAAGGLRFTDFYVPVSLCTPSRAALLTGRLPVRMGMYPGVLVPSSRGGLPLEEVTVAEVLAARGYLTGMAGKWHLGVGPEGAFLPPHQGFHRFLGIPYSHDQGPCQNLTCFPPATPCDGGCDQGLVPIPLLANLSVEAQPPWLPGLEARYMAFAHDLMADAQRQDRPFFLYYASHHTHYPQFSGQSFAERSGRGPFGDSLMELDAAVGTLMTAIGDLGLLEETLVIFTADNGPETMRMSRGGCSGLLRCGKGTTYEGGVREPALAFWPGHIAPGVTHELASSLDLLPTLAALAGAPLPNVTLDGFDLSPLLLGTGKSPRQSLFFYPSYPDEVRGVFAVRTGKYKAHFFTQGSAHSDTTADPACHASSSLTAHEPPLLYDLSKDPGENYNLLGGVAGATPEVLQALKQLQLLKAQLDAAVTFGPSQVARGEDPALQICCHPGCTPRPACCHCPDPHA
# How it was run: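 MLD patient fibroblasts (SV40, ASA-I179S), 1536-well; adhere 6 hrs; cpd 48h, 37 degree C, 5% CO2; pNCS 0.5mM final in lysis buffer, 14h RT; stop 1N NaOH final; fluor. Ex525/Em598.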
# [16] = qHTS for compounds that reverse cellular toxicity of Amyloid beta (A-beta) peptide in yeast: LOPAC Validation Assay (AID 720559; active = well fitted curve in the direction sought with a large enough effect; an effect the other way counts as inactive or inconclusive;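 note: plate controls were DMSO for no effect and equimolar ferric chloride plus clioquinol rescue for full effect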)
# How it was run: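 Medium dispensed, compounds pinned, A-beta yeast suspension added; plates held at 30 C for 48 hr; absorbance measured at 600 nm to gauge growth; values scaled between DMSO and FeCl3/clioquinol (equimolar) controls.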
# [17] = qHTS for Activators of Parkin Expression: LOPAC Validation Assay (NLuc Reporter) (AID 720572; active = well fitted curve in the direction sought with a large enough effect; an effect the other way counts as inactive or inconclusive)
# How it was run: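 Compound effects on Parkin promoter activity were measured as NanoLuc luminescence after 24 h at 37 C. The neuronal reporter line also carried FLuc, which was read first. LOPAC compounds were tested at 7 concentrations, with normalization to DMSO (0%) and positive control (100%).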
# [18] = qHTS for Activators of Parkin Expression: LOPAC Validation Assay (FLuc Reporter) (AID 720573; active = well fitted curve in the direction sought with a large enough effect; an effect the other way counts as inactive or inconclusive; note: potency is the fitted concentration of half-maximal effect)
# How it was run: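 Cells seeded, 24 h; compounds pinned, 7-pt dose response; 24 h at 37 C/5% CO2; volume reduced; FLuc reagent 10 min RT; luminescence read. Normalization: DMSO = 0, positive control = 100%.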
# [19] = target: T1, Hexokinase-4 (Homo sapiens) + Glucokinase regulatory protein (Homo sapiens) (UniProt P35557+Q14397); assay: qHTS assay for inhibitors of recombinant human GCK-GKRP interaction: Diaphorase-coupled assay (AID 743205; active = well fitted curve in the direction sought with a large enough effect; an effect the other way counts as inactive or inconclusive)
# T1 sequence (P35557 whole entry, looked up): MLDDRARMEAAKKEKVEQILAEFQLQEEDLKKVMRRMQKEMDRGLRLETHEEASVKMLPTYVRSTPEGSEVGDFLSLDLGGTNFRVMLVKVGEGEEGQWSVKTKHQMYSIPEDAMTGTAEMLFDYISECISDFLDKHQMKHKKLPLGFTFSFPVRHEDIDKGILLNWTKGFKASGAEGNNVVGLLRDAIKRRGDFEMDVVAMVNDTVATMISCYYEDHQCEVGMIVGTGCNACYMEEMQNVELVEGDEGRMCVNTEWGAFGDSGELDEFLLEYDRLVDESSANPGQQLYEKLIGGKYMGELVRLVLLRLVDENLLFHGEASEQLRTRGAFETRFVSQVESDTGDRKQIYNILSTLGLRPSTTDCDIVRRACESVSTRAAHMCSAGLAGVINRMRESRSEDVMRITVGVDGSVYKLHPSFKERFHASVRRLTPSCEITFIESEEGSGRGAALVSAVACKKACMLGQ
# T1 sequence (Q14397 whole entry, looked up): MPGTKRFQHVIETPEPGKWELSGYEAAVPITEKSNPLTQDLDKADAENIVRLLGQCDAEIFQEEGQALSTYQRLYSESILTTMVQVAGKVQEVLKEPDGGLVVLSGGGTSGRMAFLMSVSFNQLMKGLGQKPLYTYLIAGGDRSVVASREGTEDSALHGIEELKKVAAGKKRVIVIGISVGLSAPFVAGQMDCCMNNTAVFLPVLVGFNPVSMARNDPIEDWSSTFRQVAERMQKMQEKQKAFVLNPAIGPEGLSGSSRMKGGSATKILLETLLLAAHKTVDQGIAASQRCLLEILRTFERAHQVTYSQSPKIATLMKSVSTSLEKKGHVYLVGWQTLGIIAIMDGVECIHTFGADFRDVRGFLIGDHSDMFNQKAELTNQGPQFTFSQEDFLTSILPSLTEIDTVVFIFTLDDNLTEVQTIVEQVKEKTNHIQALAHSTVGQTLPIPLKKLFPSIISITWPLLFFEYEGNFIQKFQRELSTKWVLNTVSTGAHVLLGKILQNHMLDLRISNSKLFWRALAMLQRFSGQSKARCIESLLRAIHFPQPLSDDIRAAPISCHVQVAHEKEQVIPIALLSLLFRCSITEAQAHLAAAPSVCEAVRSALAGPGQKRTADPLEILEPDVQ
# How it was run: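 25 mM Hepes pH 7.6, 5 mM glucose, 0.4 mM ATP, 4 U/ml G6PDH; 10 nM each GST-GCK/FLAG-GKRP. Kinetic fluorescence read, 1/min × 30 min. Normalized: DMSO ± enzyme = max/min.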
# [20] = target: T1, Hexokinase-4 (Homo sapiens) + Glucokinase regulatory protein (Homo sapiens); assay: qHTS assay for inhibitors of recombinant human GCK-GKRP interaction: HTRF assay (AID 743207; active = well fitted curve in the direction sought with a large enough effect; an effect the other way counts as inactive or inconclusive;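 note: 0% = DMSO with GCK present and -100% = DMSO wells lacking GCK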)
# How it was run: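 5 nM GST-GCK + 5 nM FLAG-GKRP + 2 uM S6P, pH 7.1 buffer (25 mM Hepes, 2 mM MgCl2, 25 mM KCl, 1 mM DTT, Tween/BSA); pin-transferred cpd; anti-FLAG XL665/anti-GST K; 60 min RT; HTRF.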
# [21] = at 28.5 µM unless noted
smiles,measurement,setting,value
CNC[C@@H](O)[C@@H](O)[C@H](O)[C@H](O)CO,"parasite growth, % of DMSO control",[1],65.8%
same,"parasite growth remaining, % of DMSO control (lower = more inhibition)",[2]; [21],123%
same,"growth, % of control",[3]; [21],75.9%
same,"cell viability, % of control (lower = more cytotoxic)",[4],216%
CCCCN(CCCC)CCC(O)c1cc2c(Cl)cc(Cl)cc2c2cc(C(F)(F)F)ccc12 (stereo not given),remaining parasite growth % (stronger effect = lower value),[5],-0.286% [at 9.63 µM]
same,"remaining proliferation (% of control), lower = more inhibition",[6],0.576% [at 9.63 µM]
same,"parasite growth remaining, % of DMSO control (lower = more inhibition)",[2]; at 9.64 µM (top of the series),8.22%
same,"parasite growth remaining, % of DMSO control (lower = more inhibition)",[2]; at 28.5 µM,7.14%
same,"growth, % of control",[3]; at 9.64 µM (top of the series),5.69%
same,"growth, % of control",[3]; at 28.5 µM,7.8%
same,"cell viability, % of control (lower = more cytotoxic)",[4],34.8%
Clc1ccc(C(Cn2ccnc2)OCc2c(Cl)cccc2Cl)c(Cl)c1 (stereo not given),"parasite growth, % of DMSO control",[1],4.82%
same,"parasite growth remaining, % of DMSO control (lower = more inhibition)",[2]; [21],9.61%
same,"parasite growth, % of control (lower = inhibition)",[7],14.8%
same,"growth, % of control",[3]; [21],7.46%
same,"cell viability, % of control (lower = more cytotoxic)",[4],327%
O=C(O)CCNC(=O)c1ccc(N=Nc2ccc(O)c(C(=O)O)c2)cc1,max response,[8],7.5% (inactive)
same,"parasite growth remaining, % of DMSO control (lower = more inhibition)",[2]; [21],108%
same,"parasite growth, % of control (lower = inhibition)",[7],88.5%
same,"growth, % of control",[3]; [21],73.4%
same,"cell viability, % of control (lower = more cytotoxic)",[4],171%
Cc1cc(Cl)ccc1OCCCC(=O)NO,"parasite growth remaining, % of DMSO control (lower = more inhibition)",[2]; [21],72.9%
same,"parasite growth, % of control (lower = inhibition)",[7],42.1%
same,"growth, % of control",[3]; [21],41.9%
same,"cell viability, % of control (lower = more cytotoxic)",[4],21.7%
CC1(C)CCC(C)(C)c2cc(NC(=O)c3ccc(C(=O)O)cc3)ccc21,max response,[8],7.33% (inactive)
same,"parasite growth remaining, % of DMSO control (lower = more inhibition)",[2]; [21],86.1%
same,"parasite growth, % of control (lower = inhibition)",[7],27%
same,"growth, % of control",[3]; [21],49.3%
same,"cell viability, % of control (lower = more cytotoxic)",[4],73.5%
CN(C)[C@@H](CCOc1cccc2ccccc12)c1ccccc1,"parasite growth remaining, % of DMSO control (lower = more inhibition)",[2]; [21],14.4%
same,"growth, % of control",[3]; [21],15.2%
same,"cell viability, % of control (lower = more cytotoxic)",[4],165%
CC1=C(C(=O)O)N2C(=O)[C@@H](NC(=O)[C@H](N)C3=CCC=CC3)[C@H]2SC1,max response,[8],-5.14% (inactive)
same,"parasite growth remaining, % of DMSO control (lower = more inhibition)",[2]; [21],87.3%
same,"parasite growth, % of control (lower = inhibition)",[7],74.3%
same,"growth, % of control",[3]; [21],51.2%
same,"cell viability, % of control (lower = more cytotoxic)",[4],145%
Nc1cc(C(Cl)=C(Cl)Cl)c(S(N)(=O)=O)cc1S(N)(=O)=O,max response,[8],0.487% (inactive) and -9.48% (inactive)
same,"parasite growth remaining, % of DMSO control (lower = more inhibition)",[2]; [21],102%
same,"growth, % of control",[3]; [21],98.3%
same,"cell viability, % of control (lower = more cytotoxic)",[4],360%
Nc1ccc(S(N)(=O)=O)cc1,Potency,[9],inactive
same,outcome,[10],inactive
same,max response,[11],0.534% (inactive)
same,max response,[8],6.71% (inactive)
same,max response,[12],-1.9% (inactive)
same,Potency,[13],inactive
same,"parasite growth, % of DMSO control",[1],105%
same,"parasite growth remaining, % of DMSO control (lower = more inhibition)",[2]; [21],15.1%
same,"parasite growth, % of control (lower = inhibition)",[7],95.9%
same,"growth, % of control",[3]; [21],102%
O=C(NC(Cc1cc(=O)[nH]c2ccccc12)C(=O)O)c1ccc(Cl)cc1 (stereo not given),max response,[8],22.1% (inactive)
same,"parasite growth, % of DMSO control",[1],88.9%
same,"parasite growth remaining, % of DMSO control (lower = more inhibition)",[2]; [21],96.8%
same,"parasite growth, % of control (lower = inhibition)",[7],89.9%
same,"growth, % of control",[3]; [21],75.3%
O=Nc1c(-c2c(O)[nH]c3cc(Br)ccc23)[nH]c2ccccc12,outcome,[14],inactive
same,Potency,[15],21.3 µM (active)
same,outcome,[16],inactive
same,outcome,[17],inactive
same,Potency,[18],2.59 µM (active)
same,outcome,[19],inactive
same,outcome,[20],inactive
same,"parasite growth remaining, % of DMSO control (lower = more inhibition)",[2]; [21],6.11%
same,"growth, % of control",[3]; [21],1.37%
Oc1ccc2ccccc2c1SSc1c(O)ccc2ccccc12,outcome,[16],inactive
same,outcome,[17],inactive
same,Potency,[18],inactive
same,outcome,[19],inactive
same,outcome,[20],inactive
same,Potency,[8],3.55 µM (active)
same,"parasite growth, % of DMSO control",[1],6.56%
same,"parasite growth remaining, % of DMSO control (lower = more inhibition)",[2]; [21],53.4%
same,"growth, % of control",[3]; [21],9.78%
